Bioassay records: PubChem, Johns Hopkins Ion Channel Center
KCNQ2 block = inhibitors of rat KCNQ2 potassium channel; CHO-K1 KCNQ2, FluxOR thallium flux, 20 min; active compounds read low; actives 1.1% (n = 310,000); B-score at 10 µM; O88943; AID 2156;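 active = fluorescence ratio B-score at most minus 3 library SDs, with starting brightness B-score within 2 library SDs, cut at about -5.5 in these data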
KCNQ2 enhance = enhances the rat KCNQ2 potassium channel. B-score at 10 µM. actives 0.54% (n = 310,000). O88943. CHO-K1 KCNQ2, FluxOR thallium flux fluorescence; active compounds read high;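 active = fluorescence ratio B-score at least 3 SD of library B-scores, with initial fluorescence B-score within 3 of them, cut at about 5.3 in these data; same plate scores as AID 2156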;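 also: B-score of peak minus minimum over baseline fluorescence ratio after K+ and Tl+ stimulus; positive B-score means potentiation of KCNQ2 with more thallium influx and brighter signal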
Kir21 confirm = confirmation of mouse Kir2.1 potassium channel inhibitors | Tl flux remaining, % of negative control (active compounds read low), % at 10 µM | Kir2.1-expressing cells, FluxOR thallium flux fluorescence; active compounds read low | AID 2032 | actives 41% (n = 2,300) | shares compounds with KCNQ2 enhance;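 active = Primary-screen hit whose thallium flux fell at least 3 control SD below untreated wells in both duplicates, with normal baseline fluorescence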;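 also: 0% = blank wells without stimulus and 100% = stimulated no-compound controls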
Target sequence (P35561 whole entry, looked up): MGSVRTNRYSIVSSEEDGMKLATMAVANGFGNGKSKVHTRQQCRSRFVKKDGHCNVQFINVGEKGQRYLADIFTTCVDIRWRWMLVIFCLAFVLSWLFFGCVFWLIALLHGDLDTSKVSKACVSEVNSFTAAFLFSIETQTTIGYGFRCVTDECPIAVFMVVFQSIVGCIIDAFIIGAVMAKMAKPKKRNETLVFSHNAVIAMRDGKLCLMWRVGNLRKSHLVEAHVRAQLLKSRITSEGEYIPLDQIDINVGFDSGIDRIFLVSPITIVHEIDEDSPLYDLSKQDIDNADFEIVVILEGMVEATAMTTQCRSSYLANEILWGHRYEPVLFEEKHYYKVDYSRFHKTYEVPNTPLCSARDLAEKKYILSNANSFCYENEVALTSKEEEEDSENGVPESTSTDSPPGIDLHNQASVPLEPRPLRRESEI
HEK293 Tl flux = parental HEK293 activity in Kir2.1 inhibitor counter-screen | shares compounds with KCNQ2 enhance | parental HEK293 cells, FluxOR thallium flux fluorescence; 0% = unstimulated blank wells | FluxOR signal as % of negative control (100 = no effect), % at 10 µM | actives 19% (n = 2,300) | AID 2105;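 active = dye signal at least 3 control SD above or below untreated wells in both duplicates, raw fluorescence within 3, either direction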;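 also: percent is based on the flux ratio of peak minus minimum fluorescence over baseline F0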
CHO-K1 Tl ctr = alters thallium flux in parental CHO-K1 cells, KCNQ2 counter-screen. activity increase over 3SD of controls, % at 10 µM. FluxOR thallium flux fluorescence; zero = vehicle mean+3SD, 100% = vehicle-minus-blank window. AID 2282. shares compounds with KCNQ2 enhance. actives 43% (n = 1,200);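 active = signal rise of at least 3 SD above the untreated control mean, in both duplicate wells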;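 also: counter screen of KCNQ2 potentiator hits so any rise reflects channel-independent effects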
KCNQ1 sel pot = selectivity of KCNQ2 potentiators: effect on human KCNQ1; shares compounds with KCNQ2 enhance; CHO KCNQ1 stable, FluxOR thallium flux fluorescence; beyond 3SD, as % of vehicle-control signal; activation over 3SD threshold, % at 10 µM; actives 28% (n = 1,200); AID 2283;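 active = fluorescence ratio rise of at least 3 SD of vehicle wells above their mean, in both replicate wells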;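 also: 0% = vehicle mean plus 3 SD and 100% = vehicle minus unstimulated blank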
KCNQ2 pot confirm = rat KCNQ2 channel potentiator confirmation; AID 2287; shares compounds with KCNQ2 enhance; potentiation, less the hit threshold, % at 10 µM; CHO-KCNQ2 cells, FluxOR thallium flux fluorescence; actives 68% (n = 1,200);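 active = fluorescence ratio rising 3 SD or more over the vehicle control mean in both replicates, plus primary screen hit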;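 also: peak minus minimum thallium fluorescence divided by baseline after K/Tl stimulus; 0% = vehicle mean plus 3 SD and 100% = vehicle minus unstimulated blank difference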
Kir21 spec = tests whether KCNQ2 potentiators also affect mouse Kir2.1 | shares compounds with KCNQ2 enhance | HEK293 Kir2.1, FluxOR thallium flux fluorescence | activity over 3SD threshold, % at 10 µM | actives 2% (n = 1,200) | AID 2345;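 active = fluorescence ratio rise of at least 3 SD above the vehicle-control mean, seen in both replicates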;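 also: 0% = vehicle mean plus 3 SD and 100% = vehicle minus no-stimulus blank window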
KCNQ2 W236L pot = potentiates the retigabine-insensitive rat KCNQ2 W236L mutant channel; shares compounds with KCNQ2 enhance; CHO KCNQ2-W236L, automated patch clamp current; actives 10% (n = 940); AID 2558; current increase over 3SD of negative controls (%), active compounds read high, % at 25 µM;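 active = current increase at least 3 SD of the untreated controls above them in both duplicate recordings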
Active calls of the source: *; i = inactive; x = no result given. This is a sample that favours compounds with a hit; in the whole collection about 1.6% have one here.

SMILES	KCNQ2 block	KCNQ2 enhance	Kir21 confirm	HEK293 Tl flux	others
O=C(Nc1ccccc1N1CCOCC1)C1CCN(S(=O)(=O)c2ccccc2F)CC1	i	0.67	x	x
CCN(CC)c1ccc(NC(=S)NC(=O)c2ccco2)cc1	i	11*	i	204%*	CHO-K1 Tl ctr=-14;KCNQ1 sel pot=-18;KCNQ2 pot confirm=28*;Kir21 spec=-29;KCNQ2 W236L pot=i
N#CC1(NC(=O)CSc2nnc(-c3ccccc3F)o2)CCCCC1	i	x	x	x
O=C(COc1ccccc1Br)NCc1ccco1	i	0.03	x	x
Cc1nnnn1/C(=C\c1ccccc1)C(=O)OCC(=O)Nc1ccc(Cl)cc1F	i	x	i	i
O=[N+]([O-])c1ccc(S(=O)(=O)Nc2ccccn2)cc1	i	x	x	x
CCOC(=O)C1CCN(C(=O)c2cc(C(C)(C)C)nn2Cc2ccccc2)CC1	i	x	x	x
Cc1ccc(CNC(=O)c2cc(=O)c3ccccc3o2)cc1	i	0.3	x	x
N=c1n(Cc2ccccc2)c2ccccc2n1CC(O)COc1ccccc1 (configuration not stated)	i	x	38%*	i
c1ccc(CCCNc2ncnc3nc[nH]c23)cc1	i	1.9	i	i
Cc1ccc(/C=C/C(=O)C2C(=O)c3ccccc3C2=O)cc1	i	7.3*	i	146%*	CHO-K1 Tl ctr=-18;KCNQ1 sel pot=-19;KCNQ2 pot confirm=-2;Kir21 spec=-32;KCNQ2 W236L pot=i
COc1ccc(-c2noc3c2-c2nc(-c4cccc(C)c4)sc2CC3)cc1	i	x	x	x
CCN(CC)CCNC(=O)c1ccc(NC(=O)Cc2ccsc2)cc1	i	1.1	x	x
CS(=O)(=O)N(CC(=O)N1CCc2ccccc2C1)c1cccc(F)c1	i	x	x	x
Cc1ccc2c(c1)-c1c(cnn1CC(=O)O)CO2	i	x	x	x
COc1ccc(OC)c(CNC(=O)CCC(=O)N2Cc3cccc(OC)c3Oc3ncccc32)c1	i	x	x	x
CN1CCN(CC(O)(c2ccc(Cl)cc2)c2ccc(Cl)cc2)CC1	i	x	50%*	i
COc1ccc(OC)c(NC(=O)C(=O)NNC(=O)COc2ccc(Br)cc2C)c1	i	17*	i	350%*	CHO-K1 Tl ctr=-8;KCNQ1 sel pot=12*;KCNQ2 pot confirm=68*;Kir21 spec=-15;KCNQ2 W236L pot=i
COc1ccccc1C(=O)NNC(=O)C(=O)Nc1ccc(C)cc1	i	22*	i	416%*	CHO-K1 Tl ctr=-21;KCNQ1 sel pot=25*;KCNQ2 pot confirm=47*;Kir21 spec=-17;KCNQ2 W236L pot=i
CS(=O)(=O)c1ccc(C(=O)N(CCc2ccccc2)Cc2ccccc2)cc1	i	x	x	x
O=c1c2ccccc2nc2ccc(NCc3ccco3)nn12	i	0.02	x	x
N/C(=N\OC(=O)CC1CCCCC1)c1ccc(Br)cc1	i	x	x	x
COCCN1C(=S)N[C@@H](c2cccc(F)c2)C(C(=O)OC)=C1C	i	x	41%*	i
CC1(C)CCc2cc(-c3ccn(S(=O)(=O)c4ccccc4Cl)n3)ccc2O1	i	19*	i	i	CHO-K1 Tl ctr=4.6*;KCNQ1 sel pot=-9;KCNQ2 pot confirm=39*;Kir21 spec=-28;KCNQ2 W236L pot=3.0%*
COc1ccc(/C=N/NC(=O)c2nnn(-c3nonc3N)c2CN(C)c2ccccc2)cc1	i	0.34	x	x
SMILES	KCNQ2 block	KCNQ2 enhance	Kir21 confirm	HEK293 Tl flux	others
CC(C)CCNCC(O)CON=C1c2ccccc2-c2ccccc21 (configuration not stated)	i	x	x	x
N#Cc1ccccc1OCCCN1CCC(Cc2ccccc2)CC1	i	x	x	x
O=C(O)CCCNC(=O)OCc1ccccc1	i	x	x	x
NS(=O)(=O)c1cccnc1Nc1c(Cl)cccc1Cl	i	0.3	x	x
CCN(CC)CCNC(=O)c1ccc(NC(=O)c2cn(-c3ccc(F)cc3)nc2-c2cccc(OC)c2)cc1	i	x	x	x
COc1ccc(C[C@H]2CN3C(=NC[C@@H]3Cc3ccc(O)cc3)N2C[C@H](C)NC(=O)c2ccc(C)c(Br)c2)cc1	i	x	48%*	i
N=C1/C(=C/c2cccn2Cc2ccc(Cl)cc2)C(=O)N=C2SC=CN12	i	x	x	x
COC(=O)c1ccccc1NC(=O)c1cn(-c2ccc(C)c(C)c2)c(=O)c2ccccc12	i	x	x	x
Cn1cc(SCC(=O)N2CCCc3ccccc32)c2ccccc21	i	x	52%*	i
CC(=O)NS(=O)(=O)c1ccc(NC(=O)CC(C)c2ccccc2)cc1 (configuration not stated)	i	1.3	x	x
CC(C)Cn1c(=O)c(C(=O)NCc2ccccn2)c(O)c2ccccc21	i	15*	i	i	CHO-K1 Tl ctr=-16;KCNQ1 sel pot=-14;KCNQ2 pot confirm=-13;Kir21 spec=-27
O=[N+]([O-])c1ccc(Nc2ccc(Cl)cc2)nc1	i	14*	i	i	CHO-K1 Tl ctr=-1;KCNQ1 sel pot=-21;KCNQ2 pot confirm=18*;Kir21 spec=-23;KCNQ2 W236L pot=i
CC(=O)Nc1ccc(N/C=C/C(=O)C(C)(C)C)cc1	i	x	x	x
CCOc1ccc(Cc2c(Cl)nc(N)nc2Cl)cc1	i	x	x	x
Cc1ccccc1C(=O)Nc1ccc(S(=O)(=O)N2CCCC2)cc1	i	x	x	x
CCOc1ccc(/C=C2\SC(=S)NC2=O)cc1OC	i	3.8	x	x
CCOc1cc(CNCCN2CCOCC2)ccc1OCc1ccccc1Cl	i	x	x	x
C=CCn1c(SCc2ccc(C(=O)OC)cc2)nnc1-c1sc(N)nc1C	i	0.11	x	x
O=C(O)c1ccccc1C(=O)Nc1ccc(Oc2cccc3ccccc23)cc1	i	0.74	x	x
CN[C@@H]1CC[C@H](c2ccc(Cl)c(Cl)c2)c2ccccc21	i	x	47%*	i
CN(Cc1ccccc1NS(=O)(=O)c1ccc2ccccc2c1)C1CCCCC1	i	x	x	x
C=CCSc1cc(C)nc2c(-c3ccccc3)c(C)nn12	i	x	x	x
CCC(C(=O)Nc1nnc(-c2ccco2)s1)c1ccccc1 (configuration not stated)	i	x	x	x
CC(C(=O)NCCCc1ccccc1)n1cccc1C(=O)c1ccccc1 (configuration not stated)	i	x	64%*	i
Cc1ccccc1NC(=O)Cc1nc(COC(=O)CCNS(=O)(=O)c2ccccc2)cs1	i	1.3	x	x
OCc1cc(C(O)CNCCCCCCOCCCCc2ccccc2)ccc1O (configuration not stated)	i	0.73	32%*	i
